Source: PubChem BioAssay
An excerpt weighted towards active compounds, which were near 19% of everything screened.
AMA1-RON2 inh – qHTS for Inhibitors of AMA1-RON; Towards Development of Antimalarial Drug Lead: Primary Screen; Plasmodium falciparum AMA1 (3D7) - RON2 peptide interaction; 0.2% of 360,000 active; Potency, µM (doses to about 58.2 µM), hits mostly inhibitors; AlphaScreen AMA1-biotinylated RON2 peptide binding; also: nearly all actives have a fitted effect of over 45% in size
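AMA1 (3D7) with his tag at 25 nM final met compounds first, then biotinylated RON2 peptide at 25 nM; detection used donor plus acceptor beads, 10 µg/mL apiece, read by AlphaScreen after 30 min at room temperature.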
Pf growth 48h – Primary qHTS for delayed death inhibitors of the malarial parasite plastid, 48 hour incubation; P. falciparum luciferase growth in erythrocytes, 48 h; Potency, µM (series often up to 28.7 µM), hits mostly inhibitors; 5.9% of 310,000 active; AID 504832, 2011
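Luminescence readout; reporter = integrated firefly luciferase in P. falciparum. RBC culture at 2% hematocrit, 0.1% parasitemia final, 37 C/5% CO2; decreased signal taken as growth inhibition.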
CHX counter – Cycloheximide Counterscreen for Small Molecule Inhibitors of Shiga Toxin. AID 2314, 2010. 12% of 300,000 active. max response, %. cell reporter, cycloheximide protein synthesis inhibition counterscreen; in the data active = max response mostly above about 13%, no sharp cut-off; inactive = mostly below about 14%; also: read at 38.3 µM for the half of the compounds with a filed dose
Shiga inhibitor – A qHTS for Small Molecule Inhibitors of Shiga Toxin. inhibition, % at 38.7 µM. 9.2% of 290,000 active. AID 2315, 2010. Vero cells, Shiga toxin protein synthesis inhibition reporter; in the data active = inhibition mostly above about 28%, no sharp cut-off; inactive = mostly below about 43%
Pf growth 96h – Primary qHTS for delayed death inhibitors of the malarial parasite plastid, 96 hour incubation; AID 504834, 2011; P. falciparum luciferase reporter growth, 96 h; Potency, µM (highest dose often 28.7 µM), hits mostly inhibitors; 6.9% of 320,000 active
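Readout is luminescence from an integrated firefly luciferase in P. falciparum. Red cells, 2% hematocrit and 0.05% parasitemia final, were cultured with compound through two parasite generations (96 hours) at 37 C, 5% CO2.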
SARS PLpro yeast – qHTS of Yeast-based Assay for SARS-CoV PLP. 0.19% of 330,000 active. AID 485353, 2010. Potency, µM (series often up to 32.9 µM), usual class: activators. S. cerevisiae expressing SARS-CoV PLpro, growth rescue; calls by dose curve; also: nearly all actives have a fitted effect of over 55% in size
Hits are given with their value; n = inactive; u = inconclusive; x = not tested or not shown; [ ] = remark or other dose. Unless noted, calls follow the shape of the dose curve; as a rule, active = well fitted curve in the direction sought with a large enough effect; inconclusive = small, poorly fitted or top-dose-only effect, or another doubt; inactive = no such curve, though single readings can be large; an effect the other way counts as inactive or inconclusive.

SMILES | AMA1-RON2 inh | Pf growth 48h | CHX counter | Shiga inhibitor | Pf growth 96h | SARS PLpro yeast
COc1ccc(-c2csc(NCc3ccco3)n2)cc1 | n | n | 42 | 72 | x | n
Cc1ccc(OCC(=O)Nc2ccccc2[N+](=O)[O-])c(Br)c1 | u | n | 42.0 | 121.6 | n | n
Cc1nc(N)c(CC(Br)CBr)c(Cl)n1 (centres undefined) | n | 0.0738µM | n | n | u | n
COc1ccc(C=O)cc1COc1ccccc1F | n | n | n | n | 8.3µM | n
CC(C)NC(=O)CN(C(=O)CCC(=O)Nc1nccs1)c1ccc2c(c1)OCO2 | n | n | n | n | 13µM | n
COc1ccc(Nc2cc(C)nc3ccc(C)cc23)cc1 | n | x | x | x | x | x
CN1CCc2c(sc3c2c(=O)n(-c2ccccc2)c2nnc(SCc4ccc(F)cc4)n32)C1 | n | x | x | x | x | x
Cc1ccc(O)c(N=Nc2nccs2)c1 | n | u | x | x | n | n
Cc1cc(N2CCN(C3CCCC3)CC2)n2c(nc3ccccc32)c1C#N | n | 0.29µM | n | n | 0.23µM | n
CC1(C(=O)NS(=O)(=O)c2cccc(C#N)c2)CCN1C(=O)c1ccco1 (centres undefined) | n | x | x | x | x | x
NC(=O)c1ccc(N2CCCCCC2)c([N+](=O)[O-])c1 | n | n | n | n | u | n
CCOC(=O)c1sc2nc(C)nc(N3CCN(S(=O)(=O)c4ccccc4)CC3)c2c1C | n | x | x | x | x | n
CC(C)CCSc1nc2c(c(=O)[nH]c(=O)n2C)n1CCCc1ccccc1 | n | n | n | n | 5.9µM | n
CC1(C)Cc2c(cnn2-c2ccc(F)cc2)C(NC(=O)C2CCC2)C1 (centres undefined) | n | u | n | n | u | n
Cc1cc(/C=N/NC(=O)c2cccs2)c(C)n1-c1ccccc1 | n | x | 26.2 | 11.2 | n | n
Cc1ccc(OCc2ccc(C(=O)NN)o2)c([N+](=O)[O-])c1 | n | n | 37 | n | u | n
O=S(=O)(NCc1ccccc1)c1ccc(Cl)cc1 | n | x | n | n | u | n
CCOc1ccccc1-n1c(SCC(=O)Nc2ccccc2C(=O)O)nc2ccccc2c1=O | n | u | 36 | 35 | n | n
Brc1cc2c(cc1/C=N/Nc1nc3ccccc3s1)OCO2 | n | n | 20.8 | 28.2 | n | n
Cc1sc(NC(=O)/C=C/c2ccc(C(C)C)cc2)c(C#N)c1C | n | n | n | n | n | n
[O-]c1c[n+](-c2ccc(-[n+]3cc([O-])on3)cc2)no1 | n | n | 21 | n | n | n
O=C(Cc1ccccc1)Nc1ccc(NC(=O)c2ccco2)cc1Cl | n | n | n | n | 9.3µM | n
CC(C)(C)NC(=O)C(c1ccc(F)cc1)N(Cc1ccco1)C(=O)CCC(=O)Nc1ccccn1 (centres undefined) | n | u | n | n | n | n
Cc1ccc(OCc2cc(C(=O)NCc3cc(F)ccc3C)no2)cn1 | n | n | 22.2 | 27.7 | n | n
CCC[C@H](N[C@@H](C)C(=O)N1[C@H](C(=O)O)C[C@@H]2CCCC[C@@H]21)C(=O)OCC | n | n | x | x | n | x
SMILES | AMA1-RON2 inh | Pf growth 48h | CHX counter | Shiga inhibitor | Pf growth 96h | SARS PLpro yeast
CC(=O)Nc1ccc2nc(-c3ccco3)[nH]c2c1 | n | n | 35 | 87 | n | n
O=C(/C=C/c1ccc(-c2ccccc2)cc1)NCc1cccnc1 | n | n | 28 | x | u | n
CCCc1nc2ccccc2n1CCOc1ccccc1 | n | x | n | n | 4.1µM | n
O=C1CC2OCC=C3CN4CCC56c7ccccc7N1C5C2C3CC46 (centres undefined) | x | x | n | n | x | x
Cc1ccc(S(=O)(=O)c2cc3cc(Br)ccc3oc2=O)cc1 | n | n | n | n | 1.65µM | n
O=C(CSc1nnc(SCc2cccc3ccccc23)s1)Nc1ccc(C(=O)O)cc1 | n | n | n | n | n | n
CCOC1=C2CN(S(=O)(=O)c3ccc(C)cc3)[C@H](c3cccc4ccccc34)C[C@H]2[C@H]2C(=O)N(c3ccccc3)C(=O)[C@H]2C1 | n | x | x | x | x | x
O=C1NC(=S)N/C1=C/c1cc([N+](=O)[O-])ccc1O | n | x | n | n | n | n
CCNc1nc(NCC)n2c(SC(C(=O)Nc3cc(Cl)cc(Cl)c3)c3ccccc3)nnc2n1 (centres undefined) | n | n | n | n | 10.4µM | n
OC(CN1CCOCC1)c1ccc(F)cc1 (centres undefined) | n | n | n | n | n | n
CC(=O)N(c1cccc(Cl)c1)c1nc(C)cc(C)c1C#N | n | n | n | n | n | n
COc1cc(NC(=S)N2CCN(S(=O)(=O)c3ccc(F)cc3)CC2)cc(OC)c1 | n | 2.3µM | n | n | n | n
CC(C)Nc1nnc(SCC(=O)c2c(N)n(Cc3ccccc3)c(=O)n(C)c2=O)s1 | n | u | n | n | 9.3µM | n
CCN(CC(=O)NCc1ccc(F)cc1)C(=O)C1CCN(S(=O)(=O)c2ccc(C(C)C)cc2)CC1 | n | u | x | x | u | n
CCCC/C=C/[C@H](c1ccccc1)[C@H](CO)Cc1cccnc1 | n | x | n | n | x | x
CC1CCN(C(=O)COc2ccc(S(=O)(=O)N3CCCC3)cc2)CC1 | n | n | n | n | n | n
CCOC(=O)c1cn(CC)c2cc(N3CCOCC3)c(F)cc2c1=O | n | 1.9µM | n | n | n | n
Cc1ccc(F)cc1CNC(=O)C1CCC(=O)N(CCCN2CCCC2=O)C1 (centres undefined) | n | n | 22.3 | n | n | n
Cc1ccc(-c2ccc(S(=O)(=O)NCc3ccco3)cc2)cc1 | n | n | n | n | n | n
CCOC(=O)C1CCCN(S(=O)(=O)c2cc(Br)cc3c2N(C(C)=O)CC3)C1 (centres undefined) | n | 3.7µM | n | n | u | n
COc1ccc(C)cc1N(C(=O)c1ccc(F)cc1)c1nc2ccccc2s1 | n | u | n | n | u | n
C/C(=N/NC(=O)c1ccc(Br)o1)c1cccc(NC(=O)c2ccc(F)cc2)c1 | n | u | 49 | 120 | u | n
CCOC(=O)c1cccc(Nc2ncnc3ccccc23)c1 | n | u | 25 | 32 | n | n
COCCCN(C(=O)c1ccccc1)c1nc(-c2ccc(OC)cc2)cs1 | n | u | n | n | u | n
CC(C(=O)NCC1CCCO1)n1cccc1C(=O)c1ccccc1 (centres undefined) | n | n | n | n | n | n
COc1ccc(CC2(C)OC(c3ccccc3)=NN2C(C)=O)cc1 (centres undefined) | n | u | n | n | n | n
O=C(CSc1nnc(COc2ccc(Cl)cc2)o1)N(c1ccccc1)C1CCS(=O)(=O)C1 (centres undefined) | n | x | x | x | x | x
Cc1ccc(CN2C(=O)CCC2(C)c2nnnn2Cc2ccccc2)cc1 (centres undefined) | n | x | x | x | x | x
Cn1c(-c2ccsc2)c(-c2cccs2)c2cc(Br)ccc21 | n | n | x | x | u | n
